# Screening results deposited in PubChem by The Scripps Research Institute Molecular Screening Center.
# In the library only some 3.5% were active in any assay of this set; here they are far more common.
# GPR151 ag = activators of human GPR151, primary screen, cell-based, PathHunter beta-arrestin, luminescence. activation, % at 11.2 µM. PathHunter beta-arrestin GPR151 cells. actives 1% (n = 650,000). G-protein coupled receptor 151 (Homo sapiens), Q8TDV0. AID 1508602, 2020; in the data active means activation above about 4.9%;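 further: 0% = median of compound wells and 100% = cells with positive control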
# TEAD-YAP inh = TEAD-YAP interaction inhibition, primary screen, TEAD-YAP interaction inhibitor project, luminescence, HEK-TIYL cells; TEAD-Gal4/YAP UAS-luciferase luminescence; inhibition, % at 9.12 µM; actives 1.4% (n = 640,000); AID 1259422, 2018; in the data active means inhibition above about 32%;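 further: 0% = median of test compound wells and 100% = reference inhibitor wells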
# MITF primary = MITF inhibitors, primary screen, biochemical, AlphaScreen, human. Microphthalmia-associated transcription factor (Homo sapiens), O75030. AlphaScreen MITF homodimerization, bead proximity signal. inhibition, % at 2.6 µM. AID 1259374, 2018. actives 0.91% (n = 650,000); in the data active means inhibition above about 50%;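 further: 0% = vehicle wells with protein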
# FBW7 act = FBW7 E3 ligase activators, primary screen, biochemical, AlphaScreen, human; AlphaScreen FBW7–phospho-cyclin E peptide binding, activator screen; normalized activity (activation), % at 26.1 µM; actives 0.13% (n = 650,000); in the data active means normalized activity above about 1.9%;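 further: purified mutant Fbw7 with reduced substrate affinity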
# GPR151 conf act = GPR151 activators, triplicate retest, confirmation, cell-based, PathHunter beta-arrestin, luminescence. shares compounds with GPR151 ag. GPR151 PathHunter beta-arrestin cells, 90 min; % of EA-reagent control over plate median. activation, % at 11.2 µM. 6,700 tested, under 10 active. AID 1508609, 2020;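 active means mean percent activation across replicates above the confirmation screen cutoff of 4.91%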
# GPR119 ag = GPR119 activators in beta-arrestin cells, counter-screen for GPR151 activator project, cell-based, PathHunter beta-arrestin, luminescence, triplicate; 90 min; 0 = compound-well median, 100 = enzyme-acceptor control; actives 0.3% (n = 6,700); activation, % at 11.2 µM; shares compounds with GPR151 ag; AID 1508611, 2020;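 active means mean percent activation in the counterscreen above 29.09%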;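 further: counterscreen on off-target GPR119 to flag nonselective hits from the GPR151 activator screen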
# Target sequence (Q8TDV5 whole entry, looked up): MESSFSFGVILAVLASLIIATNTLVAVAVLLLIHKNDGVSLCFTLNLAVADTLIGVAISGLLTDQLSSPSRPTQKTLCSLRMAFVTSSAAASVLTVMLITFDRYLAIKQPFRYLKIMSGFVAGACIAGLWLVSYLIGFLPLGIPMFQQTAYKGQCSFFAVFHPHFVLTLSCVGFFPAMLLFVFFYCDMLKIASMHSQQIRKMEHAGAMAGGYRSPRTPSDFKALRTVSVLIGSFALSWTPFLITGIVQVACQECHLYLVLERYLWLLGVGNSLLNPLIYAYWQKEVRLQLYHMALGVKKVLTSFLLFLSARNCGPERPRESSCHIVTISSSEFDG
# An asterisk follows results filed as active; x = not tested or not shown.
SMILES,GPR151 ag,TEAD-YAP inh,MITF primary,FBW7 act,GPR151 conf act,GPR119 ag
CC(C)CCn1c(SCC(=O)c2ccc(F)cc2)nc2ccsc2c1=O,0,8,-4,0,x,x
CN1CCCN(C(=O)C2CC23CCN(Cc2ccc(Oc4ncccn4)cc2)CC3)CC1 (stereo unspecified),1,10,0,0,x,x
O=c1[nH]c2ccc(S(=O)(=O)Nc3ccccc3)cc2o1,-1,-39,-9,0,x,x
CC(=O)CC(C)(C)n1nnc(C)n1,-1,-11,-4,0,x,x
NC(=O)C[n+]1cccc(/C=N/O)c1,6.3*,-3,3,0,0,-2
CC(=O)N1CCc2cc(S(=O)(=O)NCCC(=O)NCCc3ccc(Cl)cc3)ccc21,6.5*,28,-7,0,0,0
CCN(CC)C(=O)C(=O)Nc1cccc2ccccc12,-2,-4,-1,0,x,x
CCOC(=O)c1nnn(-c2nonc2N)c1CN(CC)c1ccccc1,-1,-8,-3,0,x,x
O=C(c1ccc(-n2nnc3ccccc3c2=O)cc1)N1CCc2ccccc2C1,6.0*,2,0,0,-1,-8
CCOc1ccc(/C=C/C(=O)Nc2cc([N+](=O)[O-])ccc2C)cc1OC,6.5*,8,-12,0,1,8
COc1ccc(C2C=C(c3ccc(Cl)cc3)Nc3nc(CCCO)nn32)cc1 (stereo unspecified),6.1*,12,-1,0,2,5
N#C/C(=C\c1ccc(F)cc1)C(=O)N1CCOCC1,6.3*,-34,-8,0,1,6
CC1=NN(c2ccc(C)cc2)C(=O)/C1=C/c1ccc2c(c1)OCO2,5.3*,-4,-4,0,0,-1
O=C(Nc1ccc2nsnc2c1)N1CCCCCC1,6.1*,-42,-9,0,0,-4
CCOC(=O)N1CCC(N(CCOC)C(=S)Nc2cccc(OC)c2)CC1,8.6*,-14,-1,0,-1,-11
COc1ccc(C)cc1S(=O)(=O)N(C)CC(=O)Nc1ccccc1F,3,-1,-2,0,x,x
CCOc1ccccc1-n1nnnc1SCC(=O)NC(C)(C)C,6.9*,3,-1,0,1,2
O=C(Oc1ccc(-c2ccccc2)cc1)N1CCOCC1,5.8*,-40,-2,0,0,-11
CCOC(=O)CN1C(=O)SC(Nc2ccccc2)C1=O (stereo unspecified),7.8*,3,3,0,0,8
O=C(Oc1ccccc1)c1cc2ccccc2oc1=O,0,-3,-2,0,x,x
Cc1ccc(OCC(=O)NC23CC4CC(CC(C4)C2)C3)cc1C,5.1*,-43,5,0,0,-10
O=C(N/N=C1\C2CN3CCN(C2)CC1(Cc1ccccc1)C3)c1cc2ccccc2cc1O,0,1,-1,0,x,x
COc1cccc(C2=NC(C)(C)NC(c3cc(Cl)ccc3O)C2)c1 (stereo unspecified),0,-8,-7,0,x,x
O=C(NC(=S)Nc1ccc(Cc2ccncc2)cc1)c1ccc(Cl)cc1Cl,0,22,-2,0,x,x
COc1ccc(C(=O)Cn2nnc(-c3ccccc3)n2)cc1,1,4,15,0,x,x
SMILES,GPR151 ag,TEAD-YAP inh,MITF primary,FBW7 act,GPR151 conf act,GPR119 ag
c1csc(CN2CCOc3ccc(CN4CCOCC4)cc3C2)c1,1,2,-1,0,x,x
COc1ccccc1NC(=O)Cn1nc2n(C(C)C)c3ccccc3n2c(=O)c1=O,-1,1,14,1,x,x
CC1CN(c2ccc(Br)cc2)c2nc3c(c(=O)n(CC(N)=O)c(=O)n3C)n2C1 (stereo unspecified),10*,-7,0,0,-2,-19
CC(C)N1CCN(Cc2ccc(OCCO)cc2)CC1CCO (stereo unspecified),5.2*,13,2,0,1,6
OC1CCN(Cc2ccccc2C(F)(F)F)CC1,1,6,40,0,x,x
CCOc1ccccc1C1NC(=O)NC(C)=C1C(=O)OCc1ccc2c(c1)OCO2 (stereo unspecified),-1,7,19,0,x,x
CN1C(=O)/C(=N/n2c(-c3ccccc3)n[nH]c2=S)c2ccccc21,-1,2,19,1,x,x
CCN(CC)CCCCCCNc1cc(OC)cc2c(C)ccnc12,-2,x,x,x,x,x
COc1cc(C2CC(=O)NC3=C2C(=O)CC(C)(C)C3)cc(OC)c1OC (stereo unspecified),0,13,8,0,x,x
COc1ccc(-c2nc(NC(C)=O)sc2C)cc1OC,6.0*,12,12,0,-1,-8
COc1ccc(C=O)cc1OC(=O)c1cccc2ccccc12,10*,-1,11,0,-1,-15
O=C(CSc1nnc(-c2cccnc2)o1)c1ccccc1,5.9*,-21,5,0,0,4
Cc1cccn2c(CN3CCOCC3)c(C(=O)N3CCCCC3)nc12,0,-13,8,0,x,x
C=CCNCCOc1cc(C)cc(C(C)C)c1,-1,-13,-19,0,x,x
C#CCOc1cc(Br)c(C=O)cc1OCC,1,3,2,0,x,x
CCN(CC)S(=O)(=O)c1ccc(OC)c(NS(=O)(=O)c2ccccc2[N+](=O)[O-])c1,2,-11,-17,0,x,x
COc1ccc(NC2CC(=O)N(c3ccc(Cl)c(C(F)(F)F)c3)C2=O)cc1 (stereo unspecified),6.0*,15,3,0,0,-8
COCCCNS(=O)(=O)c1ccc2[nH]c(=O)[nH]c2c1,6.0*,-6,-3,0,1,16
Nc1nn(-c2ccccc2)nc1NC=O,0,-23,13,-2,x,x
